The results in this text go back to PubChem BioAssay AID588413 (Sanford-Burnham Center for Chemical Genomics, 2011).

Where “and” joins values, the source holds several entries; their conditions need not be identical. Identical values can stand only once. In all, about 340,000 compounds went through this assay and about 2,500 (0.74%) were called active. Shown is part of a subset that was picked to be rich in actives. Unmarked numbers belong to inactive results.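 Rule for the calls: active = inhibition above about 55% (limit read from the data); inactive = the rest.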

One may read the inhibition as the change of the read-out against control, counted positive when it falls.

This assay is described as follows: blockers of Gli reporter signaling – luciferase luminescence, Sufu-KO-LIGHT cells, uHTS, primary screen (AID 588413).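 Note: 0% = DMSO-treated cells and 100% = wells with medium but no cells.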 As to conditions: Sufu-KO-LIGHT fibroblasts, at 5 µM, stronger effect = higher value.
For `CC(OC(=O)c1ccc([N+](=O)[O-])cc1)C(=O)NCC1CCCCC1` (centres undefined), the inhibition was 6.02%.

For `Cc1ccc(O)c(NC(=O)COc2cc(C)ccc2C)c1`, the inhibition was 63.9% (active).

On to `CC(CN1CCC(n2nccc2NC(=O)C2CCCC2)CC1)c1ccccc1` (centres undefined), for which the inhibition is 8.83%.

Regarding `CCS(=O)(=O)Nc1cc(C(=O)OC)ccc1C(=O)OC`, the inhibition was -3.7%.

As for `Cc1ccc(-c2c[n+](CC(=O)Nc3ccccc3)c3n2CCC3)cc1`, the inhibition was -11.4%.

On to `COc1ccc(OC)c(Cc2nnc(CCC(=O)NC3CCCC3)o2)c1`, for which the inhibition was -18.7%.

Take `Cc1cc(C)c(C)c(S(=O)(=O)Nc2cccnc2)c1C`: the inhibition was 1.03%.

As to `CNC(=S)NNC(=O)c1cccn(Cc2ccccc2)c1=O`, the inhibition was 13.9%.

On to `Cc1nn(C)c(C)c1S(=O)(=O)N1CCC(CO)(Cc2ccc(Cl)cc2)CC1`, for which the inhibition was 8.21%.

For the compound `N#Cc1ccsc1NC(=O)CN1CCN(S(=O)(=O)c2cc(Cl)ccc2Cl)CC1`, the inhibition was 1.78%.

Regarding `CC(C)CC(=O)NC(=S)NNC(=O)c1cccc([N+](=O)[O-])c1`, the inhibition was -4.7%.

On to `COc1ccc(NC(=O)NNC(=O)COc2cc(C)c(Cl)c(C)c2)c(OC)c1`, for which the inhibition is -3.14%.

For `CCOc1cccc(/C=N/N2C(=O)CSC2=S)c1O`, the inhibition is -1.42%.

Consider `COCCn1c(C)cc(C(=O)COC(=O)/C=C/c2cccc(OC)c2)c1C`, for which the inhibition was 0.01%.

Turning to `COc1ccc(N(CC(=O)Nc2ccc(F)c(F)c2)S(=O)(=O)c2c(C)[nH]c(=O)[nH]c2=O)cc1`, the inhibition was -1.05%.

With `CC(C)c1ccc(C=NNc2ccc([N+](=O)[O-])cn2)cc1`, the inhibition was -110%.

With `COc1ccc(C(=O)NCC(=O)N/N=C/c2ccc([N+](=O)[O-])o2)cc1OC`, the inhibition is -0.07%.

With `CCCCNC(=O)C1CCC(CNS(=O)(=O)c2ccc(NC(C)=O)cc2)CC1` (centres undefined), the inhibition was -6.13%.

In the case of `CCCN(C(=O)CSc1nnnn1C)c1c(N)n(Cc2ccccc2)c(=O)[nH]c1=O`, the inhibition is -4.32%.

For the compound `CC(=NNC(=S)N1CCCCCC1)c1ccccn1`, the inhibition is 63.6% (active).

Turning to `C/C(=N\Nc1cccc(C(=O)O)c1)c1ccc2c(c1)Nc1ccccc1S2`, the inhibition was -35.5%.

Consider `CCCCOC(=O)CNc1nnc(SCC(=O)OCC)[nH]c1=O`, for which the inhibition was -6.62%.

As to `COc1ccc2c(c1)c(=Cc1ccc(N(C)C)cc1)c1cc(-c3ccccc3)[n+](C)n12`, the inhibition is 71.7% (active).

As for `O=C(CN(CC1CCCO1)C(=O)CNS(=O)(=O)c1ccc(F)cc1)NCc1ccco1` (centres undefined), the inhibition was 0.03%.

With `COc1ccc(Cc2nnc(SC)[nH]c2=O)cc1`, the inhibition was -8.83%.

Take `C/C(=N/Nc1nc(-c2ccccc2)c(CC(=O)O)s1)c1ccccc1`: the inhibition is -23%.

Consider `CC(=O)c1cccc(NC(=O)c2cc(C)nn2-c2ccccc2)c1`, for which the inhibition was 5.19%.

Turning to `Oc1ccc2ccccc2c1N=Nc1nccs1`, the inhibition was 75.4% (active).

Turning to `CCC1([N+](=O)[O-])COC(c2ccc(C(C)C)cc2)OC1` (centres undefined), the inhibition is -31.9%.

Take `CN1CCN(C(=O)/C(=C\c2ccc3c(c2)OCO3)NC(=O)c2cccs2)CC1`: the inhibition is -0.95%.

For `COc1ccc(Cn2c(-c3ccc(Cl)cc3)c[n+]3ccccc23)cc1`, the inhibition was 66.8% (active).

With `Cc1cc([N+](=O)[O-])ccc1NCc1cccc([N+](=O)[O-])c1`, the inhibition was 8.75%.

With `COC(=O)CNC(=O)c1cc(-c2ccncc2)nc2ccccc12`, the inhibition is -8.23%.

As for `CC(C)OCCCNc1ncnc2c1[nH]c1ccc(F)cc12`, the inhibition was 62% (active).

As for `COc1cccc(NC(=S)NC(=O)c2c(Cl)c(C)nn2C)c1`, the inhibition is -24.8%.

Consider `Cc1c(C(=O)NCC(c2ccco2)N2CCCC2)oc2ccc(Cl)cc12` (centres undefined), for which the inhibition is 16.9%.

Regarding `OCC1(Cc2ccccc2C(F)(F)F)CCN(Cc2cccc3cnccc23)CC1`, the inhibition is 25.5%.

In the case of `O=C(COc1cccc(Cl)c1)NCc1ccccc1`, the inhibition is 5.34%.

Regarding `O=c1ccn(Cc2ccccc2Cl)cc1`, the inhibition is 17%.

In the case of `Cc1cc(N2C(=O)C(=O)/C(=C(/O)c3ccccc3)C2c2cccc(Br)c2)no1` (centres undefined), the inhibition was 7.53%.

For the compound `CC(=O)N1CCCc2cc(S(=O)(=O)N3CCCC(C(=O)NCc4ccc(Cl)cc4)C3)ccc21` (centres undefined), the inhibition was 27%.

Take `CNc1ccc(SC#N)cc1`: the inhibition was 60.3% (active).

With `C=CC[C@H](CC(=O)OC(C)(C)C)C(=O)OC[C@H]1CCCN1C(=O)[C@H](CC=C)CC(=O)N(CCO)Cc1ccccc1`, the inhibition is 7.8%.

In the case of `COc1ccc(-n2c(Cc3cccn3C)nnc2SCC(=O)Nc2cc(C)cc(C)c2)cc1`, the inhibition was 0.63%.

`COCCn1cnnc1SCC(=O)Nc1cccc(S(=O)(=O)N2CCCCC2)c1`: the inhibition was -21.3%.

In the case of `CC1CCc2sc(C(=O)NCC(c3ccco3)N3CCCCC3)cc2C1` (centres undefined), the inhibition is 16.2%.

Turning to `O=C1Cc2ccccc2Sc2ccc(Cl)cc21`, the inhibition is 3%.

Consider `NS(=O)(=O)c1cc(Cl)c(Cl)c(S(N)(=O)=O)c1`, for which the inhibition is -6.05%.

For the compound `COc1cccc(/C=N/Nc2ncc(C(F)(F)F)cc2Cl)c1O`, the inhibition is 59.1% (active).

Regarding `O=C1CSC(=O)N1CCOCCN1C(=O)CSC1=O`, the inhibition is -19.6%.

In the case of `CC(=O)N1CCCc2cc(S(=O)(=O)N3CCCC(C(=O)N4CCN(c5cccc(Cl)c5)CC4)C3)ccc21` (centres undefined), the inhibition was 64.5% (active).

`COc1ccc(C(=O)Nc2cccc(/C=C(/CCC(=O)O)c3nc4ccccc4s3)c2)cc1`: the inhibition is -20.1%.

In the case of `Cc1ccc(C(=O)C[n+]2cc(-c3ccccc3)n3c2CCCCC3)cc1`, the inhibition was 67.1% (active) and 72.5% (active).

As for `O=C1C=C(c2ccnc3cc(Cl)ccc23)C[C@@H](c2ccc3c(c2)OCO3)C1`, the inhibition was 66.7% (active).

Regarding `COc1ccc(-n2nnc3c(=O)n(CC(=O)OCc4ccccc4)cnc32)cc1`, the inhibition is 1.46%.

Take `Cc1cccc(C)c1NC(=S)N1CCCCCC1`: the inhibition was 3.64%.

With `CCCN(CCC)C(=O)C1c2ccccc2Oc2ccccc21`, the inhibition is -1.09%.

With `CN(C(=O)c1cccc([N+](=O)[O-])c1)c1ccccc1C(=O)NCc1ccccc1`, the inhibition was 0.49%.

Take `COc1ccc(Br)cc1/C=N/Nc1ccc(Cl)c(C(=O)O)c1`: the inhibition is 8.66%.

On to `CC(=O)c1ccc(S(=O)(=O)NC2CC(=O)N(c3ccc4c(c3)OCCO4)C2)cc1` (centres undefined), for which the inhibition is -3.34%.

With `Cc1ccc(C(=O)NCC(=O)O)s1`, the inhibition is -7.96%.

As for `O=C1/C(=C/c2ccc(F)cc2)SC(=S)N1NS(=O)(=O)c1ccccc1`, the inhibition is 59.1% (active).

As to `CC(=O)c1c(O)cc2n(c1=O)-c1ccc(Cl)cc1C2(C)C`, the inhibition was -0.02%.

On to `CCOc1cccc(C(=O)Nc2cnn(Cc3ccccc3)c2)c1`, for which the inhibition is -43.8%.

As for `COc1cccc(NC(=O)Cn2cnc3sc(C)c(S(=O)(=O)N4CCN(C)CC4)c3c2=O)c1`, the inhibition was -2.51%.

Regarding `O=[N+]([O-])c1ccc(C=NN=Cc2ccc([N+](=O)[O-])cc2)cc1`, the inhibition was -0.85%.

For the compound `O=C1/C(=C\c2cccnc2)CN(Cc2ccccc2)C/C1=C\c1cccnc1`, the inhibition was 99.3% (active).

Regarding `CCOc1ccc(-n2c(O)c(/C=N/Nc3nc(C)cc(C)n3)c3ccccc3c2=O)cc1`, the inhibition was 61.7% (active).

`CC1(C)CC(=O)c2c(n(S(=O)(=O)c3ccccc3)c3ccc(NS(=O)(=O)c4ccccc4)cc23)C1`: the inhibition is 84.1% (active).

With `CC1(C)Cc2c(cnn2-c2cccc(F)c2)C(NC(=O)c2cc[n+]([O-])cc2)C1` (centres undefined), the inhibition was -1.99%.

As for `Cc1ccccc1N1CCN(CC(=O)NCc2ccc(Cl)cc2)CC1`, the inhibition was 6.04%.

In the case of `Cc1cccc(S(=O)(=O)N2CN(CC3CCCO3)c3nc4ccccc4nc32)c1` (centres undefined), the inhibition is 31.4%.

Take `c1ccc(C(=NNc2nc3ccccc3s2)c2ccccn2)cc1`: the inhibition was 82.5% (active).

In the case of `CC(C)(C)OC(=O)C[C@@H]1C/C=C\C[C@@H](CC(=O)N[C@H](CO)Cc2ccccc2)C(=O)NC[C@@H](c2ccccc2)OC1=O`, the inhibition is -21.7%.

For `CCOC(=O)CNC(=O)N1c2ccccc2Sc2ccccc21`, the inhibition is 2.43%.

In the case of `O=C(Cn1cnc2c(nnn2-c2ccccc2)c1=O)N1CCC(Cc2ccccc2)CC1`, the inhibition is -4.74%.

As for `CCN(CC(=O)Nc1cc(Cl)ccc1C)C(=O)CSCc1ccccc1`, the inhibition was -4.34%.

On to `CC/C(O)=C1\C(=O)CC(C)(C)CC1=NCCc1nc2ccccc2[nH]1`, for which the inhibition was 25.2%.

Turning to `COC(=O)c1cccc(NC(=O)c2cccc(N3C(=O)CCC3=O)c2)c1`, the inhibition is 8.09%.

Take `CCN(CC)S(=O)(=O)c1ccc(OC(C)C)c(N)c1`: the inhibition is -7.56%.

As for `CCCOc1ccc(Cc2c(Cl)nc(SC)nc2NC)cc1`, the inhibition was 57.3% (active).

Turning to `Cc1ccc2cc(/C=N/Nc3ccc(C(=O)O)cc3)c(Cl)nc2c1`, the inhibition was -101%.

For the compound `CCOc1ccc(/C=C(/C#N)c2nnc(N3CCOCC3)n2-c2ccccc2)cc1OC`, the inhibition was 4.23%.

For `CCOc1ccccc1NC(=S)C(=C([O-])c1ccc2c(c1)OCCO2)[n+]1ccc(CC)cc1`, the inhibition is -43.8%.

Regarding `COc1cccc2cc(C(=O)N3CCN(C(=O)c4ccccc4)CC3)c(=O)oc12`, the inhibition is 0.62%.

For `NC1=NC(=O)C(Cc2cccc(Cl)c2Cl)S1` (centres undefined), the inhibition is -27.7%.

`CC(C)=NN1C(=O)c2ccccc2NC1(C)C`: the inhibition was 0.06%.

As to `CC1(C)CC(=O)c2sc(N)nc2C1`, the inhibition was 4.1%.

With `O=c1c2ccccc2ncn1/N=C/c1ccccc1`, the inhibition was 20.9%.
